# Assay results as given in PubChem BioAssay (EPA / NIEHS).
# Active and inactive are the calls of the source. The calls were made as follows: active = hit-call score of the fitted dose curve at least 0.9, where 1 is the maximum; inactive = score below 0.9.
# Assay: CCTE_Shafer_MEA_acute_synchrony_index: CCTE's Neural Acute Assay for Synchrony, Shafer Lab (AID 2284027);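 also: fitted for loss of signal so actives lower synchrony relative to DMSO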
# Experimental: CCTE_Shafer_MEA_acute assay is conducted using Axion Biosystems 48 well microelectrode array (MEA) plates and Maestro recording system. Each well of the MEA plate contains a grid of 16 microelectrodes embedded in the culture surface. Electrically active cells, such as neurons, can be cultured over the electrodes, and electrical activity in these cells can be recorded extracellularly. The spontaneous firing of neurons is captured from each electrode on a microsecond timescale providing both temporally and spatially precise data. […] The CCTE_Shafer_MEA_acute assay uses primary cultures of rat cortical neurons. As these cultures mature over time, neural networks develop functional activity and form cohesive networks in which electrical activity can be highly coordinated. Baseline 40-minute recordings are made on days post-plating 13 or 15, followed by a secondary 40-minute recording after chemical exposure.CCTE_Shafer_MEA_acute_synchrony_index is a component of the CCTE_Shafer_MEA_acute assay. It measures the synchrony of the neural network as a unitless measure between 0 (low synchrony) to 1 (high synchrony) during a recording in a microelectrode array (MEA) using Axion Biosystems Maestro 768 channel amplifier with the AxIS adaptive spike detector. The recordings before and after chemical treatment are used to calculate a percent change in the synchrony index in each well.Data from the assay component CCTE_Shafer_MEA_acute_synchrony_index was analyzed into 1 assay endpoint. This assay endpoint, CCTE_Shafer_MEA_acute_synchrony_index, was analyzed in the negative analysis fitting direction relative to DMSO as the negative control and baseline of activity. Using a type of functional reporter, gain or loss-of-signal activity can be used to understand electrical activity.
# Spontaneous activity in the cortical cultures was recorded using an Axion Biosystems Maestro 768 channel amplifier and Axion Integrated Studios (AxIS) v1.8 (or later) software. The amplifier recorded from all channels simultaneously (gain = 1200 x; sampling rate = 12.5 kHz/channel): raw signals were filtered with a Butterworth band-pass filter (300-5000 Hz), which filters out slower local field potentials leaving only fast potentials, i.e., "spikes", arising from extracellular currents associated with action potentials (Pine 2006; Wheeler and Nam 2011). On-line spike detection of filtered signals was conducted with the AxIS adaptive spike detector, using a threshold of 8x the root mean squared (rms) noise on each channel. Any electrodes with rms noise levels greater than 5 uV were grounded (e.g., no data were recorded). Once grounded, an electrode was grounded for the duration of the experiment. All recordings were conducted at 37 C. Wells were deemed usable if on the day of the exposure >/= 10 electrodes were active (defined as >/= 5 spikes/min). On DIV 13 or 15, a minimum of three wells from one cortical culture preparation were treated with each compound (0.03-40 uM). Prior to recording baseline activity, each mwMEA plate was placed in the Maestro at 37 C and allowed to sit for 20 min while firing rates stabilized. Baseline activity (40 min) was recorded before the addition of each compound. An additional 40 min of spontaneous activity was recorded in the presence of each compound. Changes in network parameters relative to baseline were assessed following compound treatment.
SMILES,AC50,outcome
CCCCCCCCCCO,20 µM (active),–
NS(=O)(=O)c1cc2c(cc1Cl)NCNS2(=O)=O,–,inactive
C=CCc1ccc(O)c(OC)c1,20 µM (active),–
FC(F)(F)C(F)(F)C(F)(F)C(F)(F)C(F)(F)C(F)(F)CCI,–,inactive
CCCc1cc(=O)[nH]c(=S)[nH]1,–,inactive
Cc1ccc2ncccc2c1,–,inactive
CN1CCCC1=O,–,inactive
Cc1ccc(C(C)C)c(O)c1,–,inactive
C=CCOC(=O)c1ccccc1C(=O)OCC=C,–,inactive
CCOC(=O)C(C)(C)Oc1ccc(Cl)cc1,–,inactive
CC(=O)Oc1ccccc1C(=O)O,–,inactive
NCC1(Cc2noc(=O)[nH]2)CCCCC1,–,inactive
Clc1cc(Cl)c(Cl)cc1Cl,–,inactive
Cc1ccc(C)c(O)c1C,31.6 µM (active),–
COc1ccc(S(=O)(=O)N2C(=O)[C@@](c3ccccc3OC)(N3C[C@H](O)C[C@H]3C(=O)N(C)C)c3cc(Cl)ccc32)c(OC)c1,–,inactive
Nc1nc(N)c2nc(CNc3ccc(C(=O)N[C@@H](CCC(=O)O)C(=O)O)cc3)cnc2n1,–,inactive
Nc1ccc2c(c1)C(=O)c1ccccc1C2=O,–,inactive
CN[C@H]1CC[C@@H](c2ccc(Cl)c(Cl)c2)c2ccc(S(N)(=O)=O)cc21,32 µM (active),–
CNCc1cc(F)ccc1Oc1ccc(Cl)c(Cl)c1,–,inactive
Nc1ccccc1N,–,inactive
O=C(O)CCCCC(=O)O,–,inactive
CC(=O)C(C)=CC1C(C)=CCCC1(C)C (configuration not stated),20 µM (active),–
c1cc(-c2ccncc2)ccn1,–,inactive
COc1ccc2c(c1)c(CC(=O)O)c(C)n2C(=O)c1ccc(Cl)cc1,–,inactive
C[Si]1(C)O[Si](C)(C)O[Si](C)(C)O[Si](C)(C)O1,–,inactive
CC(C)(C)c1cc(O)c(C(C)(C)C)cc1O,–,inactive
CCCCCCCCCCCCCCCCCC(=O)O,–,inactive
